# Data from PubChem BioAssay AID1645838 (ICCB-Longwood Screening Facility, Harvard Medical School, 2021).
# Among all 2,000 compounds or so, about 100 (5%) were called active. This is one part of a sample in which actives are shown more often than they occur. Cut-off read from the data, not from the text of the source: active = z-score above about 2; inactive = the rest.
# Assay: supercomplex reporter luminescence per Hoechst cell count – Hoechst nuclei count (AID 1645838);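 note: control cybrid cells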;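 for z-score: higher means more mitochondrial supercomplex formation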
# Details: Cells, luminescence/Hoechst cell count ratio; for z-score: stronger effect = higher value; for cell count: measured here: cell number, Hoechst nuclei count
# [1] = library stock concentration (final well concentration not given) 46 uM
# [2] = library stock concentration (final well concentration not given) 278 uM
# [3] = library stock concentration (final well concentration not given) 1.67 mM
# [4] = library stock concentration (final well concentration not given) 10 mM
# [5] = library stock concentration (final well concentration not given) 80 uM
# [6] = library stock concentration (final well concentration not given) 400 uM
# [7] = library stock concentration (final well concentration not given) 2 mM
compound,measurement,setting,value
CCCCC[C@@H](O)/C=C/[C@H]1[C@H](O)CC(=O)[C@@H]1C/C=C\CCCC(=O)O,z-score,,-0.0831 (inactive)
same,cell count,,5100
CCCCCCCCCCCC(=O)O,z-score,,0.0111 (inactive)
same,cell count,,5210
CCCCCCCCCCCCCCCCCCCCCCCCCCCCCCO,z-score,,-1.19 (inactive)
same,cell count,,5750
CCCCCCCCCCCCCCP(=O)(O)O,z-score,,1.99 (active)
same,cell count,,4360
O=C(O)CCn1nnc2ccccc21,z-score,[1],-0.598 (inactive)
same,z-score,[2],-0.676 (inactive)
same,z-score,[3],-0.406 (inactive)
same,z-score,[4],-0.311 (inactive)
same,cell count,[1],7120
same,cell count,[2],7440
same,cell count,[3],7310
same,cell count,[4],7490
Cn1cncc1[C@@](N)(c1ccc(Cl)cc1)c1ccc2c(c1)c(-c1cccc(Cl)c1)cc(=O)n2C,z-score,[5],0.384 (inactive)
same,z-score,[6],1.69 (inactive)
same,z-score,[7],2.04 (active)
same,z-score,[4],1.89 (inactive)
same,cell count,[5],5540
same,cell count,[6],3990
same,cell count,[7],3590
same,cell count,[4],3700
CCCCCCCC/C=C\CCCCCCCCCCCCCC(=O)N[C@@H](CO)[C@H](O)/C=C/CCCCCCCCCCCCC,z-score,,0.191 (inactive)
same,cell count,,5540
CCCCC[C@H]1/C=C/[C@@H]2[C@@H](C/C=C\CCCC(=O)O1)[C@@H](O)C[C@H]2O,z-score,,-1.49 (inactive)
same,cell count,,5780
Cn1c2cc(S(C)=O)sc2c2cnn(Cc3cccc(N)c3)c(=O)c21 (configuration not stated),z-score,[1],0.266 (inactive)
same,z-score,[2],0.15 (inactive)
same,z-score,[3],-0.3 (inactive)
same,z-score,[4],-0.338 (inactive)
same,cell count,[1],6150
same,cell count,[2],6110
same,cell count,[3],6540
same,cell count,[4],6600
O=P(O)(O)O[C@H]1[C@@H](O)[C@H](O)[C@@H](OP(=O)(O)O)[C@H](OP(=O)(O)O)[C@H]1O,z-score,,-0.14 (inactive)
same,cell count,,4340
COC(=O)NC(C)CNc1nccc(-c2cn(C(C)C)nc2-c2cc(Cl)cc(NS(C)(=O)=O)c2F)n1 (configuration not stated),z-score,[1],-0.459 (inactive)
same,z-score,[2],-0.411 (inactive)
same,z-score,[3],0.775 (inactive)
same,z-score,[4],4.21 (active)
same,cell count,[1],6450
same,cell count,[2],6190
same,cell count,[3],4330
same,cell count,[4],1620
CCN(C)C(=O)Oc1cccc(C(C)N(C)C)c1 (configuration not stated),z-score,[5],-0.403 (inactive)
same,z-score,[6],-0.339 (inactive)
same,z-score,[7],-0.314 (inactive)
same,z-score,[4],-0.639 (inactive)
same,cell count,[5],6790
same,cell count,[6],6310
same,cell count,[7],6660
same,cell count,[4],6230
CC(C)(C)n1nc(Cc2cccc3ccccc23)c2c(N)ncnc21,z-score,,-0.348 (inactive)
same,cell count,,5760
CC(C)(C)n1nc(-c2ccc(Cl)cc2)c2c(N)ncnc21,z-score,[5],-0.14 (inactive)
same,z-score,[6],0.32 (inactive)
same,z-score,[7],0.695 (inactive)
same,z-score,[4],1.68 (inactive)
same,cell count,[5],5420
same,cell count,[6],5110
same,cell count,[7],5300
same,cell count,[4],4150
Cc1ccc(-c2nn(C(C)(C)C)c3ncnc(N)c23)cc1,z-score,[1],0.0479 (inactive)
same,z-score,[2],0.621 (inactive)
same,z-score,[3],1.98 (active)
same,z-score,[4],5.9 (active)
same,cell count,[1],6410
same,cell count,[2],5940
same,cell count,[3],6220
same,cell count,[4],4640
